Growth data for seven compounds are collected here from PubChem BioAssay (NCI).

Assay in all cases: NCI-60 one-dose screen, 48 h (100 = growth as untreated, 0 = no growth, -100 = all killed)
Holding throughout (conditions): 10 µM unless noted

Assay [1] relates to HCT-15 colon.
The test system of assay [2] is HT29 colon.
The subject of assay [3] is SNB-75 CNS.
Assay [4] has as its system SNB-19 CNS.
For assay [5], the system named is U251 CNS.
Assay [6] deals with PC-3 prostate.
Assay [7] has as its system SK-MEL-5 melanoma.
Assay [8] concerns UACC-62 melanoma.
For assay [9], the system named is LOX IMVI melanoma.
For assay [10], the system named is SK-MEL-28 melanoma.
Assay [11] deals with SK-MEL-2 melanoma.
Assay [12] concerns EKVX NSCLC.
Assay [13] has as its system SN12C renal.
The subject of assay [14] is UO-31 renal.
Assay [15] relates to TK-10 renal.
The test system of assay [16] is ACHN renal.
Assay [17] deals with CAKI-1 renal.
Assay [18] has as its system A498 renal.
Assay [19] concerns CCRF-CEM leukemia.
In assay [20] the test system is MOLT-4 leukemia.

“And” between values parts separate entries of the source, which are not always exact repeats. Equal entries are not always repeated. This is part of a sample that, as a whole, favours compounds with a hit. Of some 83,000 tested, about 20% had one in any assay.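 Negative percent growth values reflect cell death: -40 means 40% of the cells present at the start died, and -100 means all died.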 The source made the active and inactive calls. How the source made its calls: active means growth percent below 10; inactive means the rest.

For the compound `O=C(Nc1ccc(Cl)cc1)c1cc2ccccc2cc1O`, the growth in assay [1] was 12.8% (inactive) and 15.8% (inactive); in assay [2] it was 94.7% (inactive) and 8.61% (active); in assay [3] it was 52.6% (inactive) and 53.1% (inactive); in assay [4] it was 37.7% (inactive) and 29.6% (inactive); in assay [5], 21.2% (inactive) and -8.1% (active); in [6], 11.5% (inactive) and -13.1% (active). For the same compound, the growth in assay [7] is 14% (inactive) and 0.898% (active); in assay [8] it was 28.3% (inactive) and 35.1% (inactive); in assay [9], 37.3% (inactive) and 12% (inactive); in assay [10] it was 43.8% (inactive) and 45.1% (inactive); in assay [11] it was 36.9% (inactive) and 7.35% (active); in assay [12], 15.3% (inactive) and 14.6% (inactive). Also, the growth in assay [13] is 8.95% (active) and -2.39% (active); in assay [14], 10.9% (inactive) and 4.71% (active); in [15], 53.3% (inactive) and 8.41% (active); in [16], 30.3% (inactive) and 31.2% (inactive); in assay [17], 34.5% (inactive) and -23.4% (active); in [18], -5.52% (active). Further, the growth is 17.8% (inactive) in assay [19]; 4.27% (active) and -8.37% (active) in assay [20].

On to `O=C(c1ccc(Cl)cc1)C(NCCO)c1ccc(Cl)cc1` (stereo not drawn), for which the growth in assay [1] is 99.7% (inactive) and 99% (inactive); in assay [2], 109% (inactive) and 92.2% (inactive); in [3] it was 90.1% (inactive) and 81.8% (inactive); in [4], 101% (inactive) and 97.6% (inactive); in [5], 95.9% (inactive) and 102% (inactive); in assay [6], 81.9% (inactive) and 84.4% (inactive). In addition, the growth in assay [7] was 91.9% (inactive) and 105% (inactive); in [8], 85.3% (inactive) and 79.9% (inactive); in assay [9], 94.8% (inactive) and 96.1% (inactive); in assay [10], 111% (inactive) and 105% (inactive); in assay [11], 102% (inactive); in assay [12], 103% (inactive). Moreover, the growth in [13] is 99.6% (inactive) and 100% (inactive); in [14], 80.6% (inactive) and 83.8% (inactive); in assay [15], 105% (inactive) and 98.6% (inactive); in [17], 102% (inactive); in [18], 92.7% (inactive) and 110% (inactive); in assay [19], 99.7% (inactive) and 129% (inactive). Moreover, the growth in assay [20] was 86.6% (inactive) and 96.6% (inactive).

Consider `COc1ccc(-c2cn[nH]c2-c2cc(OC)c(OC)c(OC)c2)cc1N`, for which the growth in assay [1] is 8.28% (active) and 13.1% (inactive); in assay [2], 1.51% (active) and 10.1% (inactive); in assay [3], 57.5% (inactive) and 20.3% (inactive); in [4], 34.4% (inactive) and 34.1% (inactive); in [5] it was 9.51% (active) and 19.3% (inactive); in assay [6] it was 19.1% (inactive) and 27.2% (inactive). The growth was -40.3% (active) and -49.2% (active) in assay [7]; 46.1% (inactive) and 32.6% (inactive) in assay [8]; 35.2% (inactive) and 28.5% (inactive) in assay [9]; 49.7% (inactive) and 62.5% (inactive) in [10]; 47.8% (inactive) and 62.1% (inactive) in assay [11]; 47.5% (inactive) and 44% (inactive) in [12]. Besides, the growth in [13] was 36.3% (inactive) and 28.5% (inactive); in assay [14], 50.1% (inactive) and 34.7% (inactive); in assay [15], 76.4% (inactive) and 91.4% (inactive); in assay [16], 30.7% (inactive) and 29.4% (inactive); in [17] it was 25.1% (inactive) and 22.9% (inactive); in assay [18], -1.49% (active). The growth in [19] was 22.1% (inactive) and 21.2% (inactive); in assay [20], 16.3% (inactive) and 23.4% (inactive).

In the case of `COc1ccc(/C(C#N)=C/c2ccccn2)cc1`, the growth in assay [1] was 96.2% (inactive) and 109% (inactive); in [2], 106% (inactive) and 103% (inactive); in assay [3], 99.2% (inactive) and 105% (inactive); in [4], 97.9% (inactive) and 106% (inactive); in [5] it was 97.9% (inactive) and 101% (inactive); in assay [6], 104% (inactive) and 101% (inactive). For the same compound, the growth in assay [7] was 94.9% (inactive) and 99.9% (inactive); in assay [8] it was 93.8% (inactive) and 114% (inactive); in assay [9], 99.7% (inactive) and 115% (inactive); in [10], 107% (inactive) and 139% (inactive); in [11], 103% (inactive) and 117% (inactive); in [12], 90.1% (inactive) and 99.5% (inactive). The growth in [13] was 101% (inactive) and 115% (inactive); in [14], 95.5% (inactive) and 98.9% (inactive); in assay [15], 104% (inactive) and 117% (inactive); in assay [16], 108% (inactive) and 109% (inactive); in assay [18], 93.2% (inactive) and 122% (inactive); in assay [19], 93% (inactive) and 102% (inactive). Also, the growth in [20] is 96.7% (inactive) and 103% (inactive).

Consider `CNc1ccc2nc3ccc(=[N+](C)C)cc-3sc2c1`, for which the growth in assay [1] was 17.2% (inactive) and 9.61% (active); in assay [2], 9.87% (active) and 38.1% (inactive); in assay [3], -53.5% (active); in [4], 1.89% (active) and -5.26% (active); in assay [5] it was -48.5% (active) and -15.5% (active); in assay [6] it was 1.57% (active) and 1.01% (active). Further, the growth in assay [7] is -97% (active) and -61.1% (active); in [8], 4.52% (active) and -3.38% (active); in [9], -57.5% (active) and -44.1% (active); in assay [10], -31.3% (active) and 27.9% (inactive); in assay [11], 4.78% (active) and 4.79% (active); in assay [12], 40.9% (inactive) and 44.1% (inactive). Besides, the growth in assay [13] was -22% (active) and -62.5% (active); in [14], 26.7% (inactive) and 33.7% (inactive); in assay [15], -3.64% (active) and 17.3% (inactive); in assay [16], 14.6% (inactive) and -27.6% (active); in [17], 11.2% (inactive) and 4.64% (active); in assay [18] it was 57.8% (inactive) and 49.1% (inactive). Further, the growth in [19] is 9.67% (active) and 11.8% (inactive); in assay [20], -8.79% (active) and 12.2% (inactive).

As to `CNC(=O)c1cccc(-c2ccc3c(N4CCOC[C@@H]4C)nc(N4CCOC[C@@H]4C)nc3n2)c1`, the growth was 9.22% (active) and 7.13% (active) in [1]; 18.3% (inactive) and 1.73% (active) in [2]; -32.8% (active) and -40.5% (active) in assay [3]; 10.2% (inactive) and 8.05% (active) in assay [4]; 9.22% (active) and 6.58% (active) in assay [5]; 6.6% (active) and 7.98% (active) in [6]. Further, the growth is -38.2% (active) and -49.8% (active) in [7]; -24.9% (active) and -51.8% (active) in [8]; 3.01% (active) and -1.67% (active) in assay [9]; -15.7% (active) and -26.3% (active) in assay [10]; -8.99% (active) in assay [11]; -5% (active) and 2.98% (active) in assay [12]. Further, the growth in [13] is 12.5% (inactive) and 5.62% (active); in assay [14], -3.68% (active) and -24.2% (active); in assay [15], -11.3% (active) and -31.2% (active); in assay [16] it was 0.741% (active) and -1.46% (active); in assay [17] it was 9.85% (active) and -15.3% (active); in assay [18], -35.6% (active) and -37.8% (active). The growth in [19] is 28% (inactive) and 20.3% (inactive); in assay [20], 16.8% (inactive) and 8.62% (active).

In the case of `Cc1ccc(S(=O)(=O)Nc2nc3ccccc3nc2Nc2ccc3nsnc3c2)cc1`, the growth in assay [1] was 32% (inactive) and 58.6% (inactive); in assay [2] it was 47.5% (inactive) and 63.2% (inactive); in [3] it was 63.3% (inactive) and 65.9% (inactive); in assay [4] it was 47.7% (inactive) and 47.6% (inactive); in assay [5], 26.1% (inactive) and 40.1% (inactive); in assay [6] it was 42.8% (inactive) and 27.3% (inactive). Moreover, the growth was 18.7% (inactive) and 13.7% (inactive) in assay [7]; 19% (inactive) and 12.8% (inactive) in [8]; 65.8% (inactive) and 47% (inactive) in assay [9]; 49.8% (inactive) and 51.6% (inactive) in assay [10]; 7.36% (active) in [11]; 46.5% (inactive) and 49.7% (inactive) in [12]. Moreover, the growth is 50.9% (inactive) and 34.8% (inactive) in assay [13]; 43.6% (inactive) and 22.3% (inactive) in [14]; 35.4% (inactive) and 53.3% (inactive) in [15]; 54.5% (inactive) and 61% (inactive) in assay [16]; 59.2% (inactive) and 31.3% (inactive) in assay [17]; 56.7% (inactive) and 11.7% (inactive) in [18]. In addition, the growth is 44.2% (inactive) in [19]; 35.3% (inactive) and 45.3% (inactive) in [20].
